Data from PubChem BioAssay AID1460 (National Center for Advancing Translational Sciences (NCATS), 2008).
About 5,800 (2.1%) of roughly 270,000 compounds were called active. Another 16% or so got no clear call; they are omitted. The call rests on the fitted dose curve; in most records, active means well fitted inhibition curve with a large enough effect; inconclusive means small, poorly fitted or top-dose-only effect; inactive means flat fitted curve, though single readings scatter. What follows is part of a selection rich in actives, with near analogues and random picks from the rest. A call without a number means that no potency is given here.

The molecules below were run against Microtubule-associated protein tau (Homo sapiens) (UniProt P10636) (assay: qHTS for Inhibitors of Tau Fibril Formation, Thioflavin T Binding). Settings: recombinant tau K18 P301L (four-repeat tau fragment), heparin-induced fibrillization, ThT fluorescence; series mostly up to 57.4 µM.
Method in brief: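 Recombinant human tau K18 fragment […] carrying P301L, 15 uM unlabeled plus 0.24 uM Alexa 594-labeled, was fibrillized with 20 uM heparin in 100 mM sodium acetate pH 7 for 6 hr at 37 C; 30 uM ThT fluorescence read after 1 hr.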
Further: nearly all actives have a fitted effect of over 55% in size.
Potency means the concentration at half of the fitted maximal effect.

Microtubule-associated protein tau (Homo sapiens), sequence (P10636 561-689 P618L limits assumed): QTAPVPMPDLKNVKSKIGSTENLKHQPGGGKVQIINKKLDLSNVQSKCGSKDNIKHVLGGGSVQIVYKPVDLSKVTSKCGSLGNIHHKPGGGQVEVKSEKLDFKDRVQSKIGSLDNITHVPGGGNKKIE

Compound | Potency
COc1cccc(CC(=O)Nc2ccc(-c3csc(C)n3)cc2)c1 | inactive
CCC(C)Cn1c(O)cc2nn(-c3nc4ccccc4s3)c(=O)c-2c1C (stereo unspecified) | 31.6 µM (active)
CCOC(=O)CCCNC(=O)COC(=O)/C=C/c1ccc2c(c1)OCO2 | inactive
Cc1ccccc1OCCSc1nc2ccc(NC(=O)c3ccco3)cc2s1 | inactive
O=C(NCc1ccccn1)c1cc(-c2ccccc2Cl)on1 | inactive
O=[N+]([O-])c1c(NCCO)cc(Sc2nc3ccccc3s2)c2nonc12 | 12.6 µM (active)
O=c1[nH]c2ccccc2n2c(-c3ccccc3)nnc12 | 10 µM (active)
Cc1cccc(C)c1NC(=O)CSc1ccc([N+](=O)[O-])cn1 | inactive
Oc1ccc(N=Nc2nccs2)c(O)c1 | 3.55 µM (active)
CCCCc1nc(NCc2ccccc2)c(C#N)c2c1CCCC2 | inactive
COc1ccc(CCNC(=O)c2nn(C)c3c2CSc2ccccc2-3)cc1OC | inactive
COc1ccc(-c2csc(NC(=O)c3ccc(N4C(=O)CCC4=O)cc3)n2)cc1OC | inactive
Cc1ccc(NC(=O)Nc2ccccc2)c(Br)c1 | inactive
CC(=O)c1cc(C#N)c(N2CCCCC2)nc1C | inactive
COc1ccc(CNC(=O)C2=Cc3cccc(OC)c3OC2)cc1OC | inactive
Cc1cc(Nc2ccccc2)nc(N)n1 | inactive
OCCC1CN(Cc2ccccc2-c2ccco2)CCN1Cc1ccsc1 (stereo unspecified) | inactive
CC1(C)CC(CC(=O)O)C(=O)O1 (stereo unspecified) | inactive
CCS(=O)(=O)c1cc([N+](=O)[O-])c(Sc2ccccc2N)s1 | 10 µM (active)
CCOC(=O)c1ccccc1NS(=O)(=O)c1ccc(OC)cc1 | inactive
COc1cccc(CNC(=O)C(=O)NCC(c2cccs2)S(=O)(=O)c2ccccc2)c1 (stereo unspecified) | inactive
Cc1c(NC(=O)/C=C/C(=O)O)cccc1[N+](=O)[O-] | inactive
CSc1ccccc1NC(=O)CN(C)CC(=O)Nc1ccc(Cl)cc1[N+](=O)[O-] | inactive
CCOC(=O)C1CCCN(C(=O)Cn2ncc3c(C)n(Cc4ccc(F)cc4)c(C)c3c2=O)C1 (stereo unspecified) | inactive
CN(Cc1ccccc1)S(=O)(=O)c1ccc(F)c(C(=O)Nc2cccc(Cl)c2Cl)c1 | inactive
CCOC(=O)c1c(N)sc(C(C)=O)c1C | inactive

Compound | Potency
O=[N+]([O-])c1cc(Cl)cc(/C=N/NC(=S)Nc2cc(S(=O)(=O)N3CCOCC3)ccc2Cl)c1O | 3.16 µM (active)
CCc1cccc(NC(=O)c2cnc(N3CCOCC3)c3ccccc23)c1 | inactive
O=C(NCCCc1ccccc1)c1ccc2c(c1)sc1nc(-c3ccc(F)cc3)cn12 | inactive
CC1CCCN(c2cc3c(cc2F)c(=O)c(S(=O)(=O)c2cccc(Cl)c2)cn3Cc2ccccc2)C1 (stereo unspecified) | inactive
C=CS(=O)c1sc(Cl)c(N2CCOCC2)c1[N+](=O)[O-] (stereo unspecified) | 8.91 µM (active)
Cc1cc(N2CCN(c3ccccc3)CC2)nc(N2CCOCC2)n1 | inactive
COCC(=O)N=Nc1c(O)[nH]c2ccccc12 | inactive
CCn1c(-c2cc(OC)ccc2OC)csc1=Nc1c(C)n(C)n(-c2ccccc2)c1=O | inactive
COc1ccc(C=Nc2cccc3ncccc23)cc1 | inactive
COc1cc(SC#N)ccc1N=Cc1c(C)[nH]n(-c2ccc(C)cc2)c1=O | 14.1 µM (active)
CC(=O)N1c2ccccc2CC1C(=O)N1CCN(c2ccc(F)cc2)CC1 (stereo unspecified) | inactive
CC(=O)Nc1cccc(/C(C)=N/NC(=O)c2ccccc2Cl)c1 | inactive
CCCCN(CC)CCCNC(=O)c1nn(C)c2c1CS(=O)(=O)c1ccccc1-2 | inactive
O=C(COC(=O)Cc1ccc(F)cc1)Nc1cc(S(=O)(=O)N2CCOCC2)ccc1N1CCCC1 | inactive
CCCC(=O)Nc1ccc(C(=O)N/N=C/c2ccc[nH]2)cc1 | 15.8 µM (active)
COc1ccc2c(c1OC)C(=O)OC2c1c(O)nc(SC)n(-c2ccccc2)c1=O (stereo unspecified) | inactive
COc1ccc(C(=O)Nc2onc3c2CCCC3)cc1 | inactive
COC(=O)c1ccc2c(c1)N(CC(=O)Nc1ccc(C)c(C)c1)C(=O)c1ccccc1S2 | inactive
COc1cc2nc(SCc3ccc(F)cc3)n3nc(CCn4c(C)nc5ccccc54)nc3c2cc1OC | inactive
CC(=O)c1ccc(NC(=O)CSc2nc(-c3ccccc3F)nc3c2c(=O)n(C)c(=O)n3C)cc1 | inactive
COc1ccc(Cn2c(=O)cc(C)[nH]c2=S)cc1 | inactive
CNC(=S)N/N=C/c1ccc(N2CCOCC2)s1 | 17.8 µM (active)
CC(=O)N1c2ccc(S(=O)(=O)N3CCCCCC3)cc2CC1C(=O)NCc1ccccc1C (stereo unspecified) | inactive
CC(=O)c1cc(-c2ccccc2)[nH]c1N1CCCC1 | 14.1 µM (active)
CCCN(CCC)S(=O)(=O)c1ccc(C(=O)Nc2sc3c(c2C(=O)OC)CCN(CC)C3)cc1 | inactive
